Data as given in ChEMBL document CHEMBL1157539, “Thousands of chemical starting points for antimalarial lead identification” (Nature, 2010).

Experiments:
Format in all cases: functional
[1] = test system: Plasmodium falciparum; experiment: GSK_TCMDC: Inhibition of Plasmodium falciparum 3D7 in whole red blood cells, using parasite LDH activity as an index of growth. Test compounds present at 2uM
[2] = test system: Plasmodium falciparum; experiment: GSK_TCMDC: Inhibition of Plasmodium falciparum Dd2 in whole red blood cells, using parasite LDH activity as an index of growth. Test compounds present at 2uM
[3] = test system: HepG2; experiment: GSK_TCMDC: Percent inhibition of human HepG2 cell line. Test compounds present at 10uM.

Cc1cccc(OC(C)C(=O)Nc2cc(C(F)(F)F)ccc2N2CCOCC2)c1 (centres undefined)
Inhibition [1]: 100%
Inhibition [2]: 98%
Inhibition [3]: 2%

Cn1cc(-c2ccccc2C(=O)O)c(=O)c2cc(Cl)ccc21
Inhibition [1]: 89%
Inhibition [2]: 0%
Inhibition [3]: 16%

COC(=O)c1cccc(OCCNC2CCN(C[C@H](O)c3ccnc4ccc(OC)cc34)CC2)c1.O=C(O)C(=O)O
Inhibition [1]: 100%
Inhibition [2]: 96%
Inhibition [3]: 0%

O=C(Nc1ccc(OC2CCN(Cc3ccc(F)cc3)C2)c(Cl)c1)c1ccsc1.O=C(O)C(F)(F)F (centres undefined)
Inhibition [1]: 98%
Inhibition [2]: 95%
Inhibition [3]: 26%

COc1cc(NCCCCCNc2cc(Cl)nc3ccccc23)nc2ccccc12
Inhibition [1]: 100%
Inhibition [2]: 54%
Inhibition [3]: 17%

CC(CN(C)C)C(=O)Nc1ccc(-c2ccc(-c3nc4cc(F)ccc4[nH]3)cc2)cc1 (centres undefined)
Inhibition [1]: 100%
Inhibition [2]: 95%
Inhibition [3]: 14%

CC(C)C(=O)NC(c1cccs1)c1cc(Cl)c2cccnc2c1O (centres undefined)
Inhibition [1]: 91%
Inhibition [2]: 91%
Inhibition [3]: 23%

CCc1nc(N)nc(N)c1-c1ccc(F)cc1
Inhibition [1]: 96%
Inhibition [2]: 0%
Inhibition [3]: 52%

Nc1ncc(-c2ccsc2)c2ccc(-c3ccc4cn[nH]c4c3)cc12
Inhibition [1]: 95%
Inhibition [2]: 41%
Inhibition [3]: 18%

CCN(C(=O)c1ccc(NC(=O)c2cccs2)cc1)c1nc2c(C)cccc2s1
Inhibition [1]: 89%
Inhibition [2]: 85%
Inhibition [3]: 24%

CCc1ccc(N2C(=O)C3C(Cc4ccc(OC(C)(C)C)cc4)NC4(C(=O)N(Cc5ccccc5)c5ccc(F)cc54)C3C2=O)cc1 (centres undefined)
Inhibition [1]: 96%
Inhibition [2]: 49%
Inhibition [3]: 9%

COc1cc2c(cc1OC)C(C(=O)c1ccccc1)=NCC2.Cl
Inhibition [1]: 85%
Inhibition [2]: 62%
Inhibition [3]: 19%

C(=Cc1nc2ccccc2s1)c1ccc2c(c1)OCCO2.Cl
Inhibition [1]: 98%
Inhibition [2]: 96%
Inhibition [3]: 13%

CC(C)c1cn2c3c(cc(C(=O)N[C@@H](Cc4ccccc4)[C@H](O)CNC4CCOCC4)cc13)N(C)S(=O)(=O)CC2.O=CO
Inhibition [1]: 98%
Inhibition [2]: 99%
Inhibition [3]: 9%

COc1nc2c(CCN3CC[C@H](NCc4ccc5c(c4)NC(=O)CO5)[C@H](O)C3)c(Cl)cnc2cc1F.Cl
Inhibition [1]: 90%
Inhibition [2]: 22%
Inhibition [3]: 21%

Cc1cccc2nc(-c3ccc(-c4cccc(NC(=O)c5cncn5C)c4)s3)[nH]c12
Inhibition [1]: 100%
Inhibition [2]: 16%
Inhibition [3]: 13%

N#Cc1ccnc(-c2ccc(CNC3CCN(CC4Cn5c(=O)ccc6ccc(F)c4c65)CC3)cc2)c1.O=C(O)C(F)(F)F (centres undefined)
Inhibition [1]: 88%
Inhibition [2]: 41%
Inhibition [3]: 24%

Cc1cc(NS(=O)(=O)c2cccc(C(C)N3CCC(N4CCCC4)CC3)c2)ccc1C(C)C (centres undefined)
Inhibition [1]: 100%
Inhibition [2]: 53%
Inhibition [3]: 30%

c1ccc2c(CNc3nc(NCC4CCCCC4)nc4[nH]cnc34)cccc2c1
Inhibition [1]: 89%
Inhibition [2]: 44%
Inhibition [3]: 0%

CN1CCN(c2ccnc3ccc(NC(=O)N(C)c4ccc(Cl)c(Cl)c4)cc23)CC1
Inhibition [1]: 100%
Inhibition [2]: 85%
Inhibition [3]: 5%

CN1CCN(CCCNc2ncc3c(-c4ccc(NC(=O)Nc5cc(C(F)(F)F)ccc5F)c(F)c4)nn(C)c3n2)CC1.O=C(O)C(F)(F)F
Inhibition [1]: 98%
Inhibition [2]: 94%
Inhibition [3]: 100%

COc1ccc(Cn2ncc3c4c(N)nc(N)nc4ccc32)cc1OC
Inhibition [1]: 94%
Inhibition [2]: 95%
Inhibition [3]: 68%

Cc1c(CNCCCNc2cc(=O)c3ccccc3[nH]2)sc(-c2ccco2)c1Br.Cl
Inhibition [1]: 93%
Inhibition [2]: 39%
Inhibition [3]: 0%

O=C(NCc1ccc2c(c1)OCO2)c1nn(CCN2CCC(N3CCCC3)CC2)cc1-c1ccc(Cl)c(Cl)c1
Inhibition [1]: 94%
Inhibition [2]: 17%
Inhibition [3]: 21%

O=C(O)C(F)(F)F.c1ccc(C2CCN(Cc3ccc(-c4c[nH]c5nc(NC6CCCC6)ncc45)cc3)CC2)cc1
Inhibition [1]: 82%
Inhibition [2]: 9%
Inhibition [3]: 39%

O=C(/C=C/c1ccc(Cl)c(Cl)c1)NCCCCCN1CCC(CCNC(=O)/C=C/c2ccccc2F)CC1
Inhibition [1]: 94%
Inhibition [2]: 1%
Inhibition [3]: 47%

N#Cc1ccc(N[C@@H](CC2CCCCC2)C(=O)NCc2cc(Cl)cc(Cl)c2)c2ccccc12.O=C(O)C(F)(F)F
Inhibition [1]: 94%
Inhibition [2]: 88%
Inhibition [3]: 34%

Cl.N=C(N)c1cc(Br)cc(NC(=O)Nc2cc(Br)cc(C(=N)N)c2)c1
Inhibition [1]: 93%
Inhibition [2]: 76%
Inhibition [3]: 0%
